Data: PubChem BioAssay (Tox21)
Results filed as inconclusive are left out. The source made the active and inactive calls. Calls follow the shape of the dose curve; as a rule, active = well fitted cell-killing curve with a large enough effect in the repeat runs; inconclusive = weak or mixed curves, or effect the other way; inactive = no such curve, though single readings can be large or run the other way.

Experiment: qHTS assay to identify small molecule antagonists of the progesterone receptor (PR) signaling pathway - cell viability counter screen (AID 1346798); also: nearly all actives have a fitted effect of over 50% in size
Details: PR-UAS-bla HEK293T viability, CellTiter-Glo luminescence, 16 h; series mostly up to 92.4 µM; activity change, negative = cytotoxicity: at the top concentration
Text: National Center for Advancing Translational Sciences [NCATS]
NIH Chemical Genomics Center [NCGC]
U.S. Environmental Protection Agency [EPA]
National Institutes of Environmental Health Sciences [NIEHS]
National Toxicology Program [NTP]
U.S. Food and Drug Administration [FDA]
Progesterone receptor (PR), a nuclear hormone receptor, plays an important role in development, metabolic homeostasis and reproduction. It is activated by the steroid hormone progesterone. Endocrine disrupting chemicals (EDCs) and their interactions with steroid hormone receptors like PR causes disruption of normal endocrine function. To identify the compounds that inhibit PR signaling, a PR-UAS-bla GripTite cell line i.e. PR-UAS-bla HEK293T (Invitrogen, Carlsbad, CA, USA) containing a beta-lactamase reporter gene under the control of an UAS response element was used to screen Tox21 10K compound library. The cytotoxicity of the Tox21 compound library against the PR-bla cell line was tested in parallel by measuring the cell viability using CellTiter-Glo assay in the same wells.
Tox21 Assay Protocol Summary:
PR-UAS-bla HEK293T cells were dispensed at 3,000 cells/4 uL of assay medium containing 2% charcoal stripped FBS per well into black wall/clear-bottom 1536-well plates using a Multidrop Combi (ThermoFisher Scientific, Waltham, MA) dispenser. After the assay plates were incubated at a 37C and 5% CO2 for 4 hr, 23 nL of compounds dissolved in DMSO, positive controls or DMSO only was transferred to the assay plate by a Pintool station (Kalypsys, San Diego, CA), followed by addition of 1 uL of R5020 in assay medium using a Flying Reagent Dispenser (FRD, Aurora Discovery, San Diego, CA). The plates were incubated at 37C and 5% CO2 for 16 hr. Then 1 uL of LiveBLAzer B/G FRET substrate was added using a Flying Reagent Dispenser, the plates were incubated at room temperature for 2 hours, and fluorescence intensity was measured by an Envision plate reader (PerkinElmer, Shelton, CT). For cell viability readout that measures cytotoxicity, 4 uL/well of CellTiter-Glo reagent was added into the assay plates using a FRD. After 30 min incubation at room temperature, the luminescence intensity in the plates was measured using a ViewLux (PerkinElmer) plate reader.
% is scaled to controls: 0 for no effect and ±100 for the full control effect; potency is read from the fitted curve at half-maximal effect.

| SMILES | activity change, negative = cytotoxicity | Potency |
| --- | --- | --- |
| c1ccc(CCc2ccccc2)cc1 | -0.144% (inactive) |  |
| Nc1ccncc1N | -6.08% [at 42.5 µM] (inactive) |  |
| O=C1CCCCCCCCCCCCCCO1 | 0.35% (inactive) |  |
| CCOc1ccc2nc(S(N)(=O)=O)sc2c1 | 10.6% [at 42.5 µM] (inactive) |  |
| CC(C)(C)C(=O)c1ccccc1 | -1.65% (inactive) |  |
| C=C(C)C(=O)OCC1CCCO1 (stereo not given) | -12.3% (inactive) |  |
| Nc1ccccn1 | 0.41% (inactive) |  |
| CN1CCC(=C2c3ccccc3CCc3cccnc32)CC1 | -22.7% [at 42.5 µM] (inactive) |  |
| CCN[C@@H]1C[C@H](N)[C@@H](OC2OC(CN)=CCC2N)[C@H](O)[C@H]1O[C@H]1OC[C@](C)(O)[C@H](NC)[C@H]1O (stereo not given in full) | 4.73% [at 0.348 µM] (inactive) |  |
| NC(=O)N1c2ccccc2CC(=O)c2ccccc21 | 14% [at 42.5 µM] (inactive) |  |
| O=S(=O)(O)c1cccc2ccccc12 | 19.9% (inactive) |  |
| CC(C)C[C@@H](N)C(=O)O | -9.21% [at 18.9 µM] (inactive) |  |
| [K+] | -24.7% (inactive) |  |
| Cc1ccc(C(=O)c2ccccc2)cc1 | -12.3% (inactive) |  |
| CC1=NN(c2cc(S(=O)(=O)O)ccc2Cl)C(=O)C1N=Nc1ccccc1 (stereo not given) | -7.05% (inactive) |  |
| CCCCOC(=O)CCC(C)=O | 1.5% (inactive) |  |
| NO | 2.81% (inactive) |  |
| C=COCC1CCC(COC=C)CC1 (stereo not given) | 13.3% (inactive) |  |
| COc1cc(C)nc(-n2nc(C)cc2OC)n1 |  | 11.9 µM (active) |
| CC(C)(C)c1ccc(-c2ccc(C(C)(C)C)cc2)cc1 | -8.33% (inactive) |  |

| SMILES | activity change, negative = cytotoxicity | Potency |
| --- | --- | --- |
| CC[N+](C)(CC)CCOC(=O)C1c2ccccc2Oc2ccccc21 | -5.45% [at 42.5 µM] (inactive) |  |
| [Ca+2] | -28.2% (inactive) |  |
| CC(=O)OCC(=O)[C@@]1(O)[C@H](C)C[C@H]2[C@@H]3CCC4=CC(=O)C=C[C@]4(C)[C@@]3(F)[C@@H](O)C[C@@]21C | -22.3% [at 42.5 µM] (inactive) |  |
| CCCCCCCCCC[N+](C)(C)[O-] | -12.4% (inactive) |  |
| C=CC(=O)OCCCl | 2.36% (inactive) |  |
| COc1ccc2cc1Oc1cc3c(cc1OC)CC[N+](C)(C)[C@H]3Cc1ccc(cc1)Oc1c(OC)c(OC)cc3c1[C@@H](C2)[N+](C)(C)CC3 | 1.84% [at 42.5 µM] (inactive) |  |
| CO[C@@]1(NC(=O)CSC[C@@H](N)C(=O)O)C(=O)N2C(C(=O)O)=C(CSc3nnnn3C)CS[C@@H]21 | 0.425% [at 42.5 µM] (inactive) |  |
| CC1=C(C/C=C(\C)CCC[C@H](C)CCC[C@H](C)CCCC(C)C)C(=O)c2ccccc2C1=O | 6.69% [at 42.5 µM] (inactive) |  |
| CNC(=O)Nc1ccc(Cl)c(Cl)c1 | 9.73% (inactive) |  |
| CC(=O)c1ccc2ccccc2c1 | 1.42% (inactive) |  |
| CCN[C@H]1C[C@H](C)S(=O)(=O)c2sc(S(N)(=O)=O)cc21 | 4.45% [at 42.5 µM] (inactive) |  |
| COC(=O)Nc1ccc(Cl)c(Cl)c1 | 11.6% (inactive) |  |
| N[C@@H](CCC(=O)O)C(=O)O | 2.71% (inactive) |  |
| CN1CCN(c2cc3c(nn2)Oc2ccccc2N3C)CC1 | -18% [at 18.9 µM] (inactive) |  |
| CCC(C)(CCCC(C)C)OC(C)=O (stereo not given) | 1.25% (inactive) |  |
| CCCCCCCC1CCCC1=O (stereo not given) | -4.71% (inactive) |  |
| Cc1cccc(C)c1NC(=O)CC12CCCN1CCC2 | -3.91% [at 42.5 µM] (inactive) |  |
| C[N+](C)(CCOc1ccccc1)Cc1cccs1 | -15.7% [at 42.5 µM] (inactive) |  |
| C=C(C)C(=O)OCCOCCOCCOCCOC(=O)C(=C)C | 12.2% (inactive) |  |
| Nc1ccn([C@@H]2O[C@H](CO)[C@@H](O)C2O)c(=O)n1 (stereo not given in full) | 2.8% (inactive) |  |
